# High-throughput results from PubChem.
# Sampled rows, rich in hits. Any-hit rate of the full collection: about 2%.
# Gli-Sufu antag: antagonists of Gli-Sufu signaling; AID 588413; Sufu-KO-LIGHT fibroblasts, Gli luciferase reporter luminescence; inhibition, % at 5 µM; 0.74% of 340,000 active;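 active = inhibition above about 55%, limit read from the data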;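 note: 0% = DMSO-treated cells and 100% = wells with medium but no cells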
# Jurkat NFkB inh: lowers PMA/ionomycin-induced NF-kB signal in Jurkat cells. PMA/ionomycin-induced NF-kB luciferase reporter, luminescence. AID 435003. 0.53% of 330,000 active. inhibition, % at 4 µM; in the data active = inhibition above about 50%
# 697 NFkB inh: inhibitors of the PMA/ionomycin-induced NF-kB reporter in 697 B cells | AID 435022 | inhibition, % at 4 µM | 697 B-cell NF-kB luciferase reporter, 16 h | 0.33% of 330,000 active; in the data active = inhibition above about 35%
# GalR3 antagonist: human GalR3 antagonism; inhibition, % at 3 µM; 0.44% of 360,000 active; HEK293 GalR3-CNG cAMP membrane potential fluorescence; galR3 body fused to GalR1 C-terminus; O60755; AID 651719;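 active = inhibition above the screen-wide average plus 3 SD, cut at about 13% in these data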;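 note: forskolin and galanin both at EC90 stimulate the cells; cAMP rise reported by CNG channel membrane potential dye signal; 0% = forskolin plus galanin with DMSO and 100% = forskolin alone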
# Target sequence (O60755 1-299 limits assumed): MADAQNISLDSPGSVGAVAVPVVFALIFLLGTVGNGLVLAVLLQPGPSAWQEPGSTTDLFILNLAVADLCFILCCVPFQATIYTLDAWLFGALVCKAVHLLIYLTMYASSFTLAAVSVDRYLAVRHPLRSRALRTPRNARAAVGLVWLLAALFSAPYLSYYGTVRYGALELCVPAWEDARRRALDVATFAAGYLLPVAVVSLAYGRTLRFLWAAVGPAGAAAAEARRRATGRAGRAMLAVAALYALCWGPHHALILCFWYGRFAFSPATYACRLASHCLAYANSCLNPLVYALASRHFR
# NR2F2 inh: blocks human COUP-TFII nuclear receptor | P24468 | HEK293T NGFI-A luciferase reporter, luminescence | inhibition, % at 8.6 µM | 0.7% of 370,000 active;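 active = inhibition above a per-plate cutoff, mean inhibition of test wells between control levels plus 3 SD, cut at about 38% in these data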;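 note: cells cotransfected with COUP-TFII expression vector driving the NGFI-A reporter; 0% = median of COUP-TF2 test wells and 100% = reporter-only cells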
# Jurkat NFkB conf: inhibitors of the PMA/ionomycin-induced NF-kB reporter in Jurkat cells, retest | AID 435020 | shares compounds with Jurkat NFkB inh | Jurkat NF-kB luciferase, 16 h | 27% of 2,700 active | inhibition, % at 4 µM;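 active = inhibition reaching about 45% at 4 µM in either replicate, limit read from the data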;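 note: plate controls were PMA/ionomycin stimulated DMSO wells for no effect and unstimulated DMSO wells for full effect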
# The depositor's hits bear a star; nt = no result shown; ! = not active in a repeat.
SMILES,Gli-Sufu antag,Jurkat NFkB inh,697 NFkB inh,GalR3 antagonist,NR2F2 inh,Jurkat NFkB conf
CCc1ccc(Nc2cc(C)nc3ncnn23)cc1,21,8,12,-8,-3,nt
COc1nc(Nc2nc3ccccc3c(=O)[nH]2)nc2ccc(C)cc12,63*,81*,30,-1,24,-5
Nc1nnnn1/N=C/C(Br)=C/c1ccccc1,-4,57*,-61,-6,-54,16
COc1ccc(CN2C/C(=C/C3=CCCCC3)N(C(=O)OCc3ccccc3)C2=N)c(OC)c1,nt,nt,nt,nt,-11,nt
COc1cccc2cc(-c3csc(NC(=O)CCC(=O)NCCCN4CCC(C)CC4)n3)c(=O)oc12,-83,-158,-237,-4,-36,-104
Cc1c(CC(=O)NCC(=O)O)c(=O)oc2cc3oc4c(c3cc12)CCCC4,9,-36,-10,-5,10,nt
CC(C)Nc1ccc(C(CC(N)=O)NC(=O)Cc2ccc(Br)cc2)cc1[N+](=O)[O-] (stereo not given),40,84*,-40,-4,4,58*
COc1ccc(NC(=O)c2cccs2)cc1C(=O)N1CCN(c2ccccc2)CC1,-1,52*,-21,-2,2,13
Cc1cc(C)cc(NC2=NC3(CCCCC3)N=C(N)N2)c1,-4,66*,-2,-3,-1,12
O=C(NCc1ccco1)C1CCCN(S(=O)(=O)c2ccccc2F)C1 (stereo not given),nt,nt,nt,nt,15,nt
CC(=O)N1CCCN(S(=O)(=O)c2ccc3c(c2)oc(=O)n3C)CC1,nt,nt,nt,nt,2,nt
COC(=O)c1ccc(NC(=O)CN2C(=O)c3ccccc3S2(=O)=O)cc1,-7,-5,-7,-7,-3,nt
C=CCN(CC#CC(=C)C)Cc1ccccc1,nt,nt,nt,nt,-66,nt
CC(C)Oc1ccc2c(=O)c(-c3ccccc3)coc2c1,-123,-185,-211,nt,-41,-83
COCCCN1C(=O)[C@H](CC(=O)N2CCOCC2)[C@]2(C(=O)OC)CCCCC=C12,nt,nt,nt,nt,4,nt
Cc1ccc2c(c1)C1CS(=O)(=O)N(C3CCCC3)CN1C2 (stereo not given),nt,nt,nt,nt,-24,nt
CCCCCCCCCCCCCCCC[n+]1cccc(C(=O)N(CC)CC)c1,72*!,86*,-28,-6,-18,75*
O=C(NC1CCCCN(Cc2ccc(Cl)cc2)C1=O)c1cccc(C(F)(F)F)c1 (stereo not given),nt,nt,nt,nt,7,nt
CC(=O)Nc1cc(C(=O)N2CCCC2)ccc1Sc1ccc(Cl)cc1,0,-12,34,-6,27,nt
O=C(Cc1c[nH]c2ccccc12)Nc1ccc(Nc2cccnc2)c(-c2ccc(-c3ccccc3)cc2F)c1,nt,nt,nt,-3,-4,nt
CCOC(=O)C(C)Oc1cccc2c(=O)n(CC(=O)NCc3ccc4c(c3)OCO4)ccc12 (stereo not given),15,52*,-62,nt,-29,54*
Cc1cc(C)c(NC(=S)N(CCN2CCCCC2)Cc2ccco2)c(C)c1,5,1,2,-3,3,nt
O=[N+]([O-])c1ccccc1N/N=C\c1ccccc1Cl,-78,-144,-234,-5,-41,nt
Cc1ccc(C(=O)NC2c3ccccc3-c3ccccc32)cc1,-2,60*,-24,-5,-1,2
COc1cc(C(=O)NC2CCCCN(Cc3cccc(Cl)c3)C2=O)cc(OC)c1OC (stereo not given),nt,nt,nt,nt,11,nt
SMILES,Gli-Sufu antag,Jurkat NFkB inh,697 NFkB inh,GalR3 antagonist,NR2F2 inh,Jurkat NFkB conf
COc1ccc(NC(=O)c2nc(C)c(C3(C)CC(c4ccccc4)=NO3)s2)cc1 (stereo not given),-3,55*,-14,0,-44,37
CCOC(=O)COc1cccc2c(=O)n(CC(=O)NCc3ccccc3)ccc12,9,63*,-6,8,-41,50
Oc1ccc(C2=NNC(=NCc3ccc4c(c3)OCO4)SC2)c(O)c1,-19,52*,-51,-5,-8,16
Cc1ccc(NC(=S)N2CCC(c3ccccc3)C2)c(Cl)c1 (stereo not given),-81,-165,-200,-4,-4,-98
O=C(O)C(=O)/C(=C\c1ccc(Cl)cc1)c1ccc2ccccc2n1,-22,-156,-84,-7,-28,-54
C[C@]12CCC3C(CC[C@H]4CCCC[C@]34C)C1CC[C@@]2(O)CNCCO (stereo not given in full),10,56*,7,-9,9,17
Cc1ccc(COc2ccccc2-c2cc(C(=O)N/N=C/c3cccnc3)[nH]n2)cc1,-4,53*,-12,5,-27,-2
CCOC(=O)CC[C@@H]1CC[C@]2(CCCN(Cc3cccs3)C2)O1,nt,nt,nt,nt,-11,nt
O=C(NC1CCCCC1)c1ccc(-c2ccccc2[N+](=O)[O-])o1,nt,-152,-175,-3,-47,-105
CCCc1cc(C(=O)Nc2nccs2)cs1,-58,-166,-88,-9,-37,-109
Cc1ccc(NC(=O)CN(C)C(=O)COc2cccc3ccc(C)nc23)cc1,7,-192,-5,2,-24,13
Cc1ccc(-c2cn(-c3ccccc3)c(SCC(=O)NC3CCS(=O)(=O)C3)n2)cc1C (stereo not given),-69,-160,-205,-1,-30,-119
CN(C)CCCNc1c2ccccc2nc2ccccc12,-23,99*,35,-5,10,-57
C(/C=C\c1ccco1)=NN1CCN(Cc2cccc3ccccc23)CC1,nt,nt,nt,nt,-1,nt
Cc1ccc(-c2nnc(SCC(=O)NNC(=S)Nc3ccccc3)n2C2CCCCC2)cc1,nt,nt,nt,nt,-5,nt
O=C(c1cc([N+](=O)[O-])ccc1N1CCOCC1)N1CCN(c2ccccc2)CC1,nt,74*,-54,3,-52,33
COC(=O)C1=CC[C@@H](NC(=O)OC(C)(C)C)[C@H](O)[C@H]1O[Si](C)(C)C(C)(C)C,nt,nt,nt,nt,-3,nt
O=C(Cc1c[nH]c2ccccc12)Nc1ccc(Nc2cccnc2)c(-c2ccc(F)c(F)c2)c1,nt,nt,nt,-7,2,nt
CC(C)(C)OC(=O)CNC(=O)c1nc[nH]c1C(=O)NCc1ccc(CNC(=O)OC(C)(C)C)cc1,17,1,1,0,13,nt
CCOC(=O)C(=CNc1ccc(-c2ccco2)c(Cl)c1)C(=O)OCC,-8,19,7,-3,17,nt
CC(C)n1nnnc1C1(C)Cn2nccc2C(=O)N1Cc1cccc(C(F)(F)F)c1 (stereo not given),nt,nt,nt,nt,-8,nt
C[C@H]1[C@@H](N(C)Cc2ccccc2)CC[C@@]23CCCN2C(=O)CCC[C@@H]13,nt,nt,nt,nt,-2,nt
CCN(CC)c1ccc(-c2nn3c(-c4ccccc4Cl)nnc3s2)cc1,nt,nt,nt,nt,-59,nt
CCC(CO)Nc1cccc2c1S(=O)(=O)N(Cc1cn(Cc3ccc(C(F)(F)F)cc3)nn1)Cc1ccccc1O2 (stereo not given),nt,nt,nt,nt,1,nt
